In PubChem BioAssay (Tox21):
Where “and” joins values, the source holds several entries; their conditions need not be identical. Identical values can stand only once. Some structures have more than one record in an assay (separate samples or runs), and their calls can disagree. Calls of active or inactive are those of the source. A call without a number means that no potency is given here. Unless noted, the call rests on the fitted dose curve; in most records, active means well fitted curve in the direction sought with a large enough effect in the repeat runs; inconclusive means weak or mixed curves; inactive means no such curve, though single readings can be large; an effect the other way counts as inactive or inconclusive.

Tests used:
[1] = qHTS assay to identify small molecule antagonists of the glucocorticoid receptor (GR) signaling pathway - cell viability counter screen (AID 720693); further: nearly all actives have a fitted effect of over 55% in size
[2] = qHTS assay for identifying genotoxic compounds that show differential cytotoxicity against isogenic chicken DT40 cell lines with known DNA damage response pathways - wild type cell line (AID 743012); further: nearly all actives have a fitted effect of over 60% in size; further: potency means the concentration at half of the fitted maximal effect
Method in brief: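 CellTiter-Glo luminescence readout of viability in wild type DT40 cells after 40 h compound exposure at 37 C/5% CO2; 300 cells/well; reagent incubated 30 min at room temperature before reading.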

[3] = qHTS assay for identifying genotoxic compounds that show differential cytotoxicity against isogenic chicken DT40 cell lines with known DNA damage response pathways - Rev3 mutant cell line (AID 743014); further: nearly all actives have a fitted effect of over 55% in size; further: potency means the concentration at half of the fitted maximal effect
[4] = qHTS assay for identifying genotoxic compounds that show differential cytotoxicity against isogenic chicken DT40 cell lines with known DNA damage response pathways - Rad54/Ku70 mutant cell line (AID 743015); further: nearly all actives have a fitted effect of over 60% in size; further: potency means the concentration at half of the fitted maximal effect
[5] = qHTS assay to identify small molecule antagonists of the androgen receptor (AR) signaling pathway - cell viability counter screen (AID 743033; further: nearly all actives have a fitted effect of over 45% in size)
[6] = qHTS assay to identify small molecule antagonists of the androgen receptor (AR) signaling pathway using the MDA cell line - cell viability counter screen (AID 743041; further: nearly all actives have a fitted effect of over 45% in size)
Method in brief: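 Using the breast carcinoma line MDA-kb2 AR-luc, test chemicals were co-incubated with R1881 for 16 h; CellTiter-Fluor reagent, added at 15.5 h, provided a fluorescence measure of live cells.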

[7] = qHTS assay to identify small molecule antagonists of the thyroid receptor (TR) signaling pathway - cell viability counter screen (AID 743064); further: nearly all actives have a fitted effect of over 50% in size
Method in brief: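 GH3.TRE-Luc rat pituitary cells carrying a TRE-luciferase reporter were treated with compound plus 1 nM T3 (final) for 23.5 h at 37 °C. Viability was then read in the same wells by CellTiter-Fluor fluorescence after a further 30 min.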

[8] = tested on: thyroid hormone receptor (rat, GH3 cells); assay: qHTS assay to identify small molecule agonists of the thyroid receptor (TR) signaling pathway (AID 743066; calls by dose curve)
[9] = qHTS assay to identify small molecule antagonists of the estrogen receptor alpha (ER-alpha) signaling pathway - cell viability counter screen (AID 743074; calls by dose curve; further: nearly all actives have a fitted effect of over 45% in size)
[10] = qHTS assay to identify small molecule antagonists of the estrogen receptor alpha (ER-alpha) signaling pathway using the BG1 cell line - cell viability counter screen (AID 743081);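 further: compound given together with 17beta-estradiol as the ER stimulus; series mostly up to about 70 µM; nearly all actives have a fitted effect of over 45% in size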
Aromatase (Homo sapiens) = Aromatase (Homo sapiens) (UniProt P11511); assay: qHTS assay to identify aromatase inhibitors (AID 743083); further: series mostly up to about 70 µM; nearly all actives have a fitted effect of over 55% in size
Aromatase (Homo sapiens), sequence (P11511 whole entry, looked up): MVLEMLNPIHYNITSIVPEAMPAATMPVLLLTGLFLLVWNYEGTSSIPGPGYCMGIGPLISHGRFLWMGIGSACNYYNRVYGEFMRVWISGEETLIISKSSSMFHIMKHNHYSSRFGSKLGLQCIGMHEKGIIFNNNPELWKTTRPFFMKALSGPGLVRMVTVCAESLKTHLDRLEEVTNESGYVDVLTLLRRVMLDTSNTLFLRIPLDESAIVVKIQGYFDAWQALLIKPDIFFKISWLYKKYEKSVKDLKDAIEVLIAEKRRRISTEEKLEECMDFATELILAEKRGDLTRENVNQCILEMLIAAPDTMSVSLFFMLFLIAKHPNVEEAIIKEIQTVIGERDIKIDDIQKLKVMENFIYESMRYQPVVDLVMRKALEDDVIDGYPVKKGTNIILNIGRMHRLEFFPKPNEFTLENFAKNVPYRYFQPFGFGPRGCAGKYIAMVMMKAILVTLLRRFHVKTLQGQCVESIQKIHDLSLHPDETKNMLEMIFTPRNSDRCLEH

[11] = qHTS assay to identify small molecule antagonists of the thyroid receptor (TR) signaling pathway (AID 743065); further: series mostly up to about 70 µM; nearly all actives have a fitted effect of over 55% in size
Method in brief: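 Antagonism measured as loss of luciferase signal in GH3 cells stably carrying a TRE-luciferase reporter, co-treated with compound and T3 (1 nM final) for 23.5 h at 37 C. Viability was read in the same well by CellTiter-Fluor.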

[12] = target: Estrogen receptor (Homo sapiens) (UniProt P03372); assay: qHTS assay to identify small molecule antagonists of the estrogen receptor alpha (ER-alpha) signaling pathway (AID 743069; active means well fitted curve in the direction sought with a large enough effect in the signal ratio in the repeat runs, not every such curve was filed as active; inconclusive means weak or mixed curves, or effect the other way; inactive means no such curve, though single readings can be large or run the other way; the % refers to the signal ratio)
Estrogen receptor (Homo sapiens), sequence (P03372 whole entry, looked up): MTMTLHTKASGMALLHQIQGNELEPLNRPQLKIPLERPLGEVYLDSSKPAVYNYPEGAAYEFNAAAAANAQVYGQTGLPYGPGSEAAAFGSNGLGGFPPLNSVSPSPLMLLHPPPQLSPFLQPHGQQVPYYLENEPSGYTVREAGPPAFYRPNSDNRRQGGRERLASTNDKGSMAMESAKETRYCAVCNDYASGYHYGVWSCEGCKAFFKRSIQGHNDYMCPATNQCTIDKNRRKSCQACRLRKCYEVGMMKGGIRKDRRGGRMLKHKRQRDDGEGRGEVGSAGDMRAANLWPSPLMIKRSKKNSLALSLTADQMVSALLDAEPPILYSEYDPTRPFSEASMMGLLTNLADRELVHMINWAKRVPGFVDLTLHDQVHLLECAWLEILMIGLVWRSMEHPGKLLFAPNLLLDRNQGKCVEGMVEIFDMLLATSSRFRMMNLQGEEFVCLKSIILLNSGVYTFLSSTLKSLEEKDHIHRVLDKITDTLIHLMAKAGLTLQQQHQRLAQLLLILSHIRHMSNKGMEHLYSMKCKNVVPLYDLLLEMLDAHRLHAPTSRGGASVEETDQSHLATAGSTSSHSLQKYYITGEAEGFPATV
Method in brief: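 Fluorescence intensity from a beta-lactamase FRET substrate served as the read-out. Cells: HEK293 with stably integrated ER-alpha-UAS-bla reporter. Agonist 17beta-estradiol was co-added with compounds; incubation 18 hr at 37C, substrate 2 hr at room temperature.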

[13] = target: Estrogen receptor (Homo sapiens) (UniProt P03372); assay: qHTS assay to identify small molecule agonists of the estrogen receptor alpha (ER-alpha) signaling pathway (AID 743075; calls by dose curve; further: potency means the concentration at half of the fitted maximal effect)
[14] = target: Estrogen receptor (Homo sapiens) (UniProt P03372); assay: qHTS assay to identify small molecule agonists of the estrogen receptor alpha (ER-alpha) signaling pathway using the BG1 cell line (AID 743079); further: nearly all actives have a fitted effect of over 20% in size; further: potency means the concentration at half of the fitted maximal effect
[15] = qHTS assay to identify small molecule antagonists of the estrogen receptor alpha (ER-alpha) signaling pathway using the BG1 cell line (AID 743080; calls by dose curve;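 further: BG1 cells stimulated with 17beta-estradiol alongside compound; series mostly up to about 70 µM; nearly all actives have a fitted effect of over 25% in size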)
Method in brief: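 BG1Luc4E2, endogenous ER-alpha, 4xERE-luc; 5 d charcoal-stripped FBS, phenol red free; 24 h plating; cpd + 17beta-estradiol 21.5 h, 37 C/5% CO2; CellTiter-Fluor viability 30 min, then ONE-Glo luciferase 30 min RT.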

Question: Which Potency [1] does the source give for `FC(F)(F)COCC(F)(F)F` here?
Answer: inactive

Question: What about the Potency [2] of the same compound?
Answer: inactive

Question: And the Potency [3]?
Answer: inactive

Question: And the Potency [4]?
Answer: inactive

Question: And the Potency [5]?
Answer: inactive

Question: And the Potency [6]?
Answer: inactive

Question: What about the Potency [7] of the same compound?
Answer: inactive

Question: And the Potency [8]?
Answer: inactive

Question: What about the Potency [9] of the same compound?
Answer: inactive

Question: What about the Potency [10] of the same compound?
Answer: inactive

Question: And the Potency (Aromatase (Homo sapiens))?
Answer: inactive

Question: What does the source list for `Cc1onc(-c2c(F)cccc2Cl)c1C(=O)N[C@@H]1C(=O)N2[C@@H]1SC(C)(C)[C@@H]2C(=O)O`?
Answer: Potency [1]: inactive; Potency [2]: inactive; Potency [3]: inactive; Potency [4]: inactive; Potency [5]: inactive; Potency [6]: inactive; Potency [7]: inactive; Potency [8]: inactive; Potency [9]: inactive; Potency [10]: inactive; Potency (Aromatase (Homo sapiens)): inactive

Question: What does the source list for `CCOC(=O)COc1ccc2c(=O)cc(-c3ccccc3)oc2c1`?
Answer: Potency [1]: inactive; Potency [2]: 29.8 µM (active); Potency [3]: inactive; Potency [4]: 29.8 µM (active); Potency [5]: inactive; Potency [6]: inactive; Potency [7]: inactive; Potency [11]: inactive; Potency [8]: inactive; Potency [12]: inactive; Potency [9]: inactive; Potency [13]: inactive; Potency [14]: inactive; Potency [15]: inactive; Potency [10]: inactive; Potency (Aromatase (Homo sapiens)): inactive

Question: Which results are given for `CC(C)C[C@H](NC(=O)[C@@H](COC(C)(C)C)NC(=O)[C@H](Cc1ccc(O)cc1)NC(=O)[C@H](CO)NC(=O)[C@H](Cc1c[nH]c2ccccc12)NC(=O)[C@H](Cc1cnc[nH]1)NC(=O)[C@@H]1CCC(=O)N1)C(=O)N[C@@H](CCCN=C(N)N)C(=O)N1CCC[C@H]1C(=O)NNC(N)=O`?
Answer: Potency [1]: inactive; Potency [2]: inactive; Potency [3]: inactive; Potency [4]: inactive; Potency [5]: inactive; Potency [6]: inactive; Potency [7]: inactive; Potency [8]: inactive; Potency [9]: inactive; Potency [15]: inactive; Potency [10]: inactive; Potency (Aromatase (Homo sapiens)): inactive

Question: With `CCCCCCOC(=O)c1cccnc1` as the compound, how does the Potency [1] read?
Answer: inactive

Question: And the Potency [2]?
Answer: inactive

Question: What about the Potency [3] of the same compound?
Answer: inactive

Question: What about the Potency [4] of the same compound?
Answer: inactive

Question: What about the Potency [5] of the same compound?
Answer: inactive

Question: What about the Potency [6] of the same compound?
Answer: inactive

Question: What about the Potency [7] of the same compound?
Answer: inactive

Question: And the Potency [11]?
Answer: inactive

Question: And the Potency [8]?
Answer: inactive

Question: What about the Potency [12] of the same compound?
Answer: inactive

Question: And the Potency [13]?
Answer: inactive

Question: And the Potency [14]?
Answer: inactive

Question: What about the Potency [15] of the same compound?
Answer: inactive

Question: What about the Potency [10] of the same compound?
Answer: inactive

Question: And the Potency (Aromatase (Homo sapiens))?
Answer: inactive

Question: With `COC(=O)[C@H]1[C@H]2C[C@H]3c4[nH]c5ccccc5c4CCN3C[C@H]2CC[C@@H]1O` as the compound, how does the Potency [1] read?
Answer: inactive

Question: And the Potency [2]?
Answer: inactive

Question: And the Potency [3]?
Answer: inactive

Question: What about the Potency [4] of the same compound?
Answer: inactive

Question: What about the Potency [5] of the same compound?
Answer: inactive

Question: What about the Potency [6] of the same compound?
Answer: inactive

Question: And the Potency [7]?
Answer: inactive

Question: And the Potency [11]?
Answer: inactive

Question: What about the Potency [8] of the same compound?
Answer: inactive

Question: And the Potency [12]?
Answer: inactive

Question: What about the Potency [9] of the same compound?
Answer: inactive

Question: What about the Potency [13] of the same compound?
Answer: inactive

Question: What about the Potency [14] of the same compound?
Answer: inactive

Question: And the Potency [15]?
Answer: inactive

Question: And the Potency [10]?
Answer: inactive

Question: And the Potency (Aromatase (Homo sapiens))?
Answer: inactive

Question: For `CCCOC(=O)c1ccc(O)cc1`, which Potency [1] is on record?
Answer: inactive

Question: And the Potency [2]?
Answer: inactive

Question: What about the Potency [3] of the same compound?
Answer: inactive and 68.6 µM (active)

Question: And the Potency [4]?
Answer: inactive and 65.5 µM (active)

Question: What about the Potency [5] of the same compound?
Answer: inactive

Question: What about the Potency [6] of the same compound?
Answer: inactive

Question: What about the Potency [7] of the same compound?
Answer: inactive

Question: And the Potency [11]?
Answer: inactive

Question: And the Potency [8]?
Answer: inactive

Question: What about the Potency [12] of the same compound?
Answer: inactive

Question: And the Potency [9]?
Answer: inactive

Question: And the Potency [13]?
Answer: 26.8 µM [activator] (active) and 24.5 µM [inconclusive] (active)

Question: And the Potency [14]?
Answer: 21.1 µM (active) and 16.1 µM (active)

Question: And the Potency [10]?
Answer: inactive

Question: What about the Potency (Aromatase (Homo sapiens)) of the same compound?
Answer: inactive

Question: What does the source list for `CCCC(CCC)C(=O)OC1C[C@H]2CC[C@@H](C1)[N+]2(C)C` (stereo partly drawn)?
Answer: Potency [1]: inactive; Potency [2]: inactive; Potency [3]: inactive and 13.3 µM (active); Potency [4]: inactive; Potency [5]: inactive; Potency [6]: inactive; Potency [7]: inactive; Potency [11]: inactive; Potency [8]: inactive; Potency [9]: inactive; Potency [10]: inactive; Potency (Aromatase (Homo sapiens)): inactive

Question: With `CO/N=C(\C(=O)N[C@@H]1C(=O)N2C(C(=O)O)=C(COC(C)=O)CS[C@H]12)c1csc(N)n1` (stereo in doubt) as the compound, how does the Potency [1] read?
Answer: inactive

Question: And the Potency [2]?
Answer: inactive

Question: And the Potency [3]?
Answer: inactive

Question: What about the Potency [4] of the same compound?
Answer: inactive

Question: And the Potency [5]?
Answer: inactive

Question: And the Potency [6]?
Answer: inactive

Question: And the Potency [7]?
Answer: inactive

Question: And the Potency [11]?
Answer: inactive

Question: And the Potency [8]?
Answer: inactive

Question: What about the Potency [9] of the same compound?
Answer: inactive

Question: What about the Potency [10] of the same compound?
Answer: inactive

Question: What does the source list for `CCN(CC)C(=O)c1cccnc1`?
Answer: Potency [1]: inactive; Potency [2]: inactive; Potency [3]: inactive; Potency [4]: inactive; Potency [5]: inactive; Potency [6]: inactive; Potency [7]: inactive; Potency [11]: inactive; Potency [8]: inactive; Potency [9]: inactive; Potency [10]: inactive

Question: For `O=C(N[C@H](CO)[C@H](O)c1ccc([N+](=O)[O-])cc1)C(Cl)Cl`, which Potency [1] is on record?
Answer: inactive

Question: And the Potency [2]?
Answer: 5.96 µM (active) and 15.4 µM (active)

Question: And the Potency [3]?
Answer: 7.5 µM (active) and 17.2 µM (active)

Question: And the Potency [4]?
Answer: 8.41 µM (active) and 19.7 µM (active)

Question: What about the Potency [5] of the same compound?
Answer: inactive

Question: What about the Potency [6] of the same compound?
Answer: inactive

Question: And the Potency [7]?
Answer: inactive

Question: And the Potency [11]?
Answer: inactive

Question: What about the Potency [8] of the same compound?
Answer: inactive

Question: And the Potency [12]?
Answer: inactive

Question: What about the Potency [9] of the same compound?
Answer: inactive

Question: And the Potency [13]?
Answer: inactive

Question: And the Potency [14]?
Answer: inactive

Question: And the Potency [15]?
Answer: inactive

Question: And the Potency [10]?
Answer: inactive

Question: What about the Potency (Aromatase (Homo sapiens)) of the same compound?
Answer: inactive

Question: With `CO/N=C(\C(=O)N[C@@H]1C(=O)N2C(C(=O)[O-])=C(C[n+]3cccc4c3CCC4)CS[C@H]12)c1csc(N)n1` as the compound, how does the Potency [1] read?
Answer: inactive

Question: And the Potency [2]?
Answer: inactive

Question: And the Potency [3]?
Answer: inactive

Question: And the Potency [4]?
Answer: inactive

Question: What about the Potency [5] of the same compound?
Answer: inactive

Question: What about the Potency [6] of the same compound?
Answer: inactive

Question: And the Potency [7]?
Answer: inactive

Question: What about the Potency [11] of the same compound?
Answer: inactive

Question: What about the Potency [8] of the same compound?
Answer: inactive

Question: And the Potency [12]?
Answer: inactive

Question: And the Potency [9]?
Answer: inactive

Question: And the Potency [13]?
Answer: inactive

Question: And the Potency [14]?
Answer: inactive

Question: What about the Potency [15] of the same compound?
Answer: inactive

Question: And the Potency [10]?
Answer: inactive

Question: What about the Potency (Aromatase (Homo sapiens)) of the same compound?
Answer: inactive

Question: Which results are given for `c1ccc2cc3c4ccccc4c4ccccc4c3cc2c1`?
Answer: Potency [1]: inactive; Potency [2]: inactive; Potency [3]: inactive; Potency [4]: inactive; Potency [5]: inactive; Potency [6]: inactive; Potency [7]: inactive; Potency [11]: inactive; Potency [8]: inactive; Potency [9]: inactive; Potency [10]: inactive
